Screening results (PubChem BioAssay)
RE007 growth inh – less growth of the S. pombe RE007 Vpr strain | S. pombe RE007 Vpr strain, BacTiter-Glo ATP luminescence, 24 h | 0.21% of 360,000 active | Potency, µM (series often up to 92.2 µM), usual class: inhibitors; active means well fitted falling curve with a large enough effect; inconclusive means small, poorly fitted or top-dose-only effect; inactive means no such curve, though single readings can be large or run the other way; further: nearly all actives have a fitted effect of over 50% in size
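Fission yeast RE007 carrying one integrated HIV-1 vpr copy, seeded at OD 0.01 in PMG+AL medium with 23 nL pinned compound. Grown 24 h at 30 degrees; viability read by BacTiter-Glo luminescence after 5 min.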
Tb PYK inh – T. brucei pyruvate kinase inhibition; Q57TT1; 0.12% of 410,000 active; TbPYK enzyme, Kinase-Glo Plus ATP luminescence, 45 min; Potency, µM (highest dose often 76.8 µM), hits mostly inhibitors; further: nearly all actives have a fitted effect of over 50% in size
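Readout: single end-point luminescence (Kinase-Glo Plus, 10 min). Reaction conditions were TbPYK/substrate plus 130 uM ADP, 45 min at RT, pH 7.2 TEA buffer. No-enzyme wells served as controls, and data were normalized before concentration-response fitting.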
LmPK inhibitor – LmPK (Leishmania mexicana) enzyme inhibition | Q27686 | purified LmPK, Kinase-Glo ATP luminescence, 1 h | Potency, µM (doses to about 57.5 µM), most hits filed as inhibitors | 0.37% of 290,000 active | AID 1721
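qHTS format; LmPK 0.1 nM; substrates PEP 0.5 mM and ADP 0.1 mM. One-hour room-temperature incubation, then coupled luciferase luminescence; 0.5 nM enzyme wells mark activation.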
Sm TGR block – S. mansoni TGR enzyme inhibition; purified TGR, DTNB reduction, TNB absorbance 405 nm; AID 485364; 3% of 360,000 active; Potency, µM (series often up to 114 µM), most hits filed as inhibitors; Q962Y6; further: nearly all actives have a fitted effect of over 60% in size
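First, TGR (20 nM dispensed) and NADPH were mixed with compound. Second, a 15 min room-temperature incubation followed. Third, further NADPH and then DTNB were added to start the reaction. Finally, TNB absorbance was monitored kinetically.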
Giardia FBPA inh-1 – inhibitors of Giardia lamblia fructose-1,6-bisphosphate aldolase; AID 2451; purified Giardia FBPA; 0.71% of 290,000 active; Potency, µM (highest dose often 59.6 µM), most hits filed as inhibitors; further: nearly all actives have a fitted effect of over 55% in size
Target sequence (A8B2U2 whole entry, looked up): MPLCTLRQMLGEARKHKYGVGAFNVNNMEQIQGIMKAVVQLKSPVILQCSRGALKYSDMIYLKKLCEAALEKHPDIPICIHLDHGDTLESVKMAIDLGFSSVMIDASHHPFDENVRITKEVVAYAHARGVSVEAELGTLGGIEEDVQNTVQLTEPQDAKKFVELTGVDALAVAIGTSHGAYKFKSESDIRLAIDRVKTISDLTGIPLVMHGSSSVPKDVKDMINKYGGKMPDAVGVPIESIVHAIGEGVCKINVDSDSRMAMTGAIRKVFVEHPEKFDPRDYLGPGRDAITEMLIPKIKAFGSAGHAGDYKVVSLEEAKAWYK
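Giardia FBPA (40 nM reagent) was preincubated 10 min at RT with compound (up to 57.5 uM final), then substrate plus GAPDH/TPI/NAD/arsenate coupling system with diaphorase/resazurin was added; resorufin fluorescence (525/598 nm) was read after 20 min.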
Giardia growth – Giardia lamblia growth inhibition; 5% of 1,500 active; Potency, µM (series often up to 57.5 µM), hits mostly inhibitors; shares compounds with Giardia FBPA inh-1; Giardia lamblia trophozoite growth inhibition;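 further: trophozoites exposed to compound for 48 h at 37 °C; nearly all actives have a fitted effect of over 70% in size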
Mammalian tox – mammalian cytotoxicity of Giardia aldolase inhibitor hits; shares compounds with Giardia FBPA inh-1; mammalian cell viability counter-screen, qHTS; Potency, µM (series often up to 57.5 µM), actives largely listed as inhibitors; 4% of 1,500 active; AID 2786;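 further: Chinese hamster ovary cells used as mammalian cytotoxicity surrogate; viability measured as cellular ATP by luminescence; compound exposure lasted 48 h before reading; nearly all actives have a fitted effect of over 60% in size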
Giardia FBPA inh-2 – confirmation of Giardia fructose-bisphosphate aldolase inhibitors; shares compounds with Giardia FBPA inh-1; Potency, µM (titrated, usually from 57.5 µM), usual class: inhibitors; AID 2787; purified Giardia aldolase enzyme activity, qHTS; 5% of 1,500 active; further: nearly all actives have a fitted effect of over 45% in size
Rabbit aldolase – selectivity test for Giardia aldolase inhibitors: rabbit aldolase; shares compounds with Giardia FBPA inh-1; Rabbit muscle FBPA enzyme inhibition, selectivity counter-screen; Potency, µM (series often up to 57.5 µM), most hits filed as inhibitors; 4% of 1,500 active; further: nearly all actives have a fitted effect of over 60% in size
Target sequence (P00883 whole entry, looked up): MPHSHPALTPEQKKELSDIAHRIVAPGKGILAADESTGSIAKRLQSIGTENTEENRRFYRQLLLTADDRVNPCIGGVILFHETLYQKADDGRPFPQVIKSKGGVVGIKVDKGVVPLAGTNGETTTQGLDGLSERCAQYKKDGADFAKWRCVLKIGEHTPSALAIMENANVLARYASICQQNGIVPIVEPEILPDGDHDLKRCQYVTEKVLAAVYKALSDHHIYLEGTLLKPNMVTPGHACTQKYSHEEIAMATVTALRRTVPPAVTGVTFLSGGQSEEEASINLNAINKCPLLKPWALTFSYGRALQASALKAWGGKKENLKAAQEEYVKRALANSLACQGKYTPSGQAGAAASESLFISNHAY
GAPDH coupling – counter-screen for Giardia aldolase inhibitors: GAPDH coupling enzyme. shares compounds with Giardia FBPA inh-1. GAPDH coupling enzyme counterscreen, biochemical, qHTS. Potency, µM (titrated, usually from 57.5 µM), actives largely listed as inhibitors. 6% of 1,500 active. AID 2795; further: nearly all actives have a fitted effect of over 55% in size
Each line names hits and unclear results; the compound was inactive in the other large screens (follow-up assays come after a bar, where shown); [ ] = dose if it differs, or a comment. A selection: hits, their analogues and other compounds. The true share with any hit is near 3.3%. Unless noted, the call rests on the fitted dose curve; in most records, active means well fitted curve in the direction sought with a large enough effect; inconclusive means small, poorly fitted or top-dose-only effect, or another doubt; inactive means no such curve, though single readings can be large; an effect the other way counts as inactive or inconclusive.

C=CCOc1cccc(/C=N/NC(=O)C(OC)c2ccccc2)c1 (configuration not stated)	none
O=C(/C=C/c1ccoc1)c1ccccc1O	none
CCOC(=O)C(C(=O)OCC)c1cc(Br)c2noc3c2c1C(=O)c1ccccc1-3	RE007 growth inh inconclusive, Sm TGR block 0.63µM, Giardia FBPA inh-1 0.35µM | Giardia growth inactive | Mammalian tox inconclusive | Giardia FBPA inh-2 inconclusive | Rabbit aldolase inconclusive | GAPDH coupling inconclusive
O=C(NNC(=O)c1cnccn1)c1ccc(Cl)cc1	Giardia FBPA inh-1 12.6µM | Giardia growth inactive[10.4 µM] | Mammalian tox inactive | Giardia FBPA inh-2 inactive | Rabbit aldolase inactive | GAPDH coupling inactive
COC(=O)c1cccc(NC(=O)/C(=C\c2ccco2)NC(=O)c2ccco2)c1	Tb PYK inh inconclusive (no result: LmPK inhibitor, Sm TGR block, Giardia FBPA inh-1)
CCc1ccc(CN2CCN(C(=O)c3ccco3)CC2)cc1	Giardia FBPA inh-1 28µM | Giardia growth inactive | Mammalian tox inactive | Giardia FBPA inh-2 inactive | Rabbit aldolase inactive | GAPDH coupling inactive
COc1ccc(-c2cc(=O)c3ccccc3o2)cc1OC	Giardia FBPA inh-1 7.92µM (no result: RE007 growth inh, Tb PYK inh, LmPK inhibitor, Sm TGR block) | Giardia growth inactive | Mammalian tox inconclusive | Giardia FBPA inh-2 inconclusive | Rabbit aldolase inconclusive | GAPDH coupling inactive
O=S1(=O)N=C(N/N=C/c2cccs2)c2ccccc21	Giardia FBPA inh-1 2µM | Giardia growth inactive | Mammalian tox inactive | Giardia FBPA inh-2 inactive | Rabbit aldolase inactive | GAPDH coupling inactive
CC1(C)OC2CC3C4CC(F)C5=CC(=O)CC[C@@]5(C)C4C(O)C[C@@]3(C)[C@]2(C(=O)CO)O1 (some centres not stated)	none (no result: RE007 growth inh, Tb PYK inh, LmPK inhibitor, Sm TGR block)
O=C(O)CCc1ccc(-c2ccccc2)n1CC(=O)Nc1cccc(C(F)(F)F)c1	none
Nc1nonc1-n1nnc(C(=O)N/N=C/c2ccc(O)cc2)c1CN1CCCCCC1	none (no result: LmPK inhibitor, Sm TGR block, Giardia FBPA inh-1)
Cc1ccc(S(=O)(=O)Nc2cc(C)cn(Cc3ccccc3)c2=O)cc1	Sm TGR block inconclusive, Giardia FBPA inh-1 12.6µM | Giardia growth inconclusive | Mammalian tox inactive | Giardia FBPA inh-2 inconclusive | Rabbit aldolase inconclusive | GAPDH coupling 31.6µM
O=C(Nc1ccccc1N1CCCC1)c1ccc(Br)o1	none
O=C(Cc1ccccc1)NNC(=S)NC(=O)c1cccnc1	Tb PYK inh inconclusive, Giardia FBPA inh-1 7.1µM | Giardia growth inactive | Mammalian tox inactive | Giardia FBPA inh-2 inactive | Rabbit aldolase inactive | GAPDH coupling inactive
O=C(Nc1nc(-c2ccccn2)cs1)c1cccc(-n2cnnn2)c1	Giardia FBPA inh-1 5µM | Giardia growth inconclusive | Mammalian tox 31.6µM | Giardia FBPA inh-2 inactive | Rabbit aldolase inactive | GAPDH coupling inactive
CC(=O)N/N=C/c1c(C)[nH]n(-c2ccccc2)c1=O	Giardia FBPA inh-1 15.8µM | Giardia growth inactive[10.4 µM] | Mammalian tox inactive | Giardia FBPA inh-2 inactive | Rabbit aldolase inactive | GAPDH coupling inactive
CCN(CCNC(=O)C1CCN(Cc2nc(-c3cccc(Cl)c3)oc2C)CC1)c1ccccc1	none
Cc1c(C(=O)Nc2cccc(C(F)(F)F)c2)sc2nc3n(c(=O)c12)CCCC3	none (no result: RE007 growth inh, LmPK inhibitor, Giardia FBPA inh-1)
O=C(c1ccco1)N1CCN(Cc2ccc(Cl)cc2)CC1	Giardia FBPA inh-1 inconclusive
Cc1ccc(NC(=S)N(CCN(C)C)Cc2cccs2)c(C)c1	Tb PYK inh inconclusive, Giardia FBPA inh-1 14µM | Giardia growth inactive[10.4 µM] | Mammalian tox inactive | Giardia FBPA inh-2 inactive | Rabbit aldolase inactive | GAPDH coupling inactive
CC(=O)C(C(C)=O)c1c(Cl)c(O)c(O)c2c(C(=O)c3ccccc3)coc12	Tb PYK inh inconclusive, LmPK inhibitor 11.2µM, Sm TGR block 2.51µM, Giardia FBPA inh-1 17.7µM | Giardia growth inactive | Mammalian tox inactive | Giardia FBPA inh-2 inconclusive | Rabbit aldolase inactive | GAPDH coupling inactive
COc1cc(N=c2ssnc2Cl)cc(OC)c1	RE007 growth inh inconclusive, Tb PYK inh 28.2µM, Sm TGR block 79.4µM, Giardia FBPA inh-1 15.8µM | Giardia growth inactive[10.4 µM] | Mammalian tox inactive | Giardia FBPA inh-2 inactive | Rabbit aldolase inactive | GAPDH coupling inactive
COC(=O)C1=C(C(=O)OC)C(c2cc(Br)ccc2O)c2sc(=O)[nH]c2S1 (configuration not stated)	Sm TGR block inconclusive
COCCNC(=S)Nc1ccc([N+](=O)[O-])cc1C	Sm TGR block inconclusive
COc1cc(NC(=O)C2CCCO2)c(C(=O)O)cc1OC (configuration not stated)	none
Cc1cc(NCc2ccncc2)ccc1Br	Giardia FBPA inh-1 22.3µM | Giardia growth inactive | Mammalian tox inactive | Giardia FBPA inh-2 inactive | Rabbit aldolase inactive | GAPDH coupling inactive
CCN(CC)C(=O)c1ccc(CS(=O)(=O)c2ccc(Br)cc2)cc1	none
COc1nc(OC)nc(Oc2ccc(Cl)cc2[N+](=O)[O-])n1	none
O=C(COC(=O)/C=C/c1cccc([N+](=O)[O-])c1)NCCCN1CCCC1=O	none
COc1cc(CN2CCN(C(=O)c3ccccc3F)CC2)cc(OC)c1OC	Giardia FBPA inh-1 28µM | Giardia growth inactive[10.4 µM] | Mammalian tox inactive | Giardia FBPA inh-2 inactive | Rabbit aldolase inactive | GAPDH coupling inactive
COc1ccc(/C=C/C(=O)NCC(=O)N/N=C/c2cc(Br)ccc2OC)cc1	none
CCN1CCN(CC2COc3ccccc3O2)CC1 (configuration not stated)	Giardia FBPA inh-1 inconclusive
COc1cc(OC)c(N(C)C(=O)c2sc3nc4n(c(=O)c3c2C)CCCCC4)cc1Cl	none (no result: RE007 growth inh, LmPK inhibitor, Giardia FBPA inh-1)
CCOC(=O)c1cnc(-c2ccc(C(F)(F)F)cn2)[nH]c1=O	Sm TGR block inconclusive, Giardia FBPA inh-1 5µM | Giardia growth inconclusive | Mammalian tox inactive | Giardia FBPA inh-2 inactive | Rabbit aldolase inactive | GAPDH coupling inactive
O=C(Nc1ccc(NC(=O)c2cccc([N+](=O)[O-])c2)cc1)c1cccc([N+](=O)[O-])c1	none
O=S(=O)(Nc1ccc(O)c2ccccc12)c1ccc(F)cc1	none (no result: LmPK inhibitor, Sm TGR block, Giardia FBPA inh-1)
Cc1cc(C)n(NC(=S)NC2CCCC2)c(=O)c1C#N	Giardia FBPA inh-1 17.7µM | Giardia growth inactive | Mammalian tox inactive | Giardia FBPA inh-2 inactive | Rabbit aldolase inactive | GAPDH coupling inactive
